From PubChem BioAssay AID1159580 (chemical genetic matrix, 2015)
Out of some 5,500 compounds screened, about 2,000 (36%) were called active. Not shown: some 18% with an inconclusive outcome. This is one part of the list. A number with no mark means an inactive call. Rule as the data show it: active = normalized growth mostly below about 0.91 (no sharp cut-off); inconclusive = no clear call, values can overlap the other calls; inactive = mostly above about 0.92.

Assay: chemical genetic growth profiling, strain panel (AID 1159580);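 also: tested at 20 µM; growth read once vehicle control cultures reached saturation at 30 °C; 1 = growth at the plate median or of vehicle wells; lower values mean less growth of the strain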
Settings: growth OD
[1] = S. cerevisiae deletion strains, locus YAL013W, strain DEP1, hits give low values
[2] = S. cerevisiae deletion strains, locus YBR229C, strain ROT2, hits give low values
[3] = S. cerevisiae deletion strains, locus YDL101C, strain DUN1, hits give low values
[4] = S. cerevisiae deletion strains, locus YDL134C, strain PPH21, hits give low values
[5] = S. cerevisiae deletion strains, locus YDR150W, strain NUM1, hits give low values
[6] = S. cerevisiae deletion strains, locus YEL061C, strain CIN8, hits give low values
[7] = S. cerevisiae deletion strains, locus YGR078C, strain PAC10, hits give low values
[8] = S. cerevisiae deletion strains, locus YHR030C, strain SLT2, hits give low values
[9] = S. cerevisiae deletion strains, locus YHR087W, strain rtc3, hits give low values
[10] = S. cerevisiae deletion strains, locus YJL187C, strain SWE1, hits give low values
[11] = S. cerevisiae deletion strains, locus YJR043C, strain POL32, hits give low values
[12] = S. cerevisiae deletion strains, locus YJR075W, strain HOC1, hits give low values
[13] = S. cerevisiae deletion strains, locus YLR039C, strain RIC1, hits give low values
[14] = S. cerevisiae deletion strains, locus YLR058C, strain SHM2 (second series), hits give low values
[15] = S. cerevisiae deletion strains, locus YLR085C, strain ARP6, hits give low values
[16] = S. cerevisiae deletion strains, locus YLR262C, strain YPT6, hits give low values
[17] = S. cerevisiae deletion strains, locus YML094W, strain GIM5, hits give low values
[18] = S. cerevisiae deletion strains, locus YMR219W, strain ESC1, hits give low values
[19] = S. cerevisiae deletion strains, locus YMR263W, strain SAP30, hits give low values
[20] = S. cerevisiae deletion strains, locus YNL153C, strain GIM3, hits give low values
[21] = S. cerevisiae deletion strains, locus YNL298W, strain CLA4 (second series), hits give low values
[22] = S. cerevisiae deletion strains, locus YNL322C, strain KRE1, hits give low values
[23] = S. cerevisiae deletion strains, locus YNR030W, strain Alg12, hits give low values
[24] = S. cerevisiae deletion strains, locus YPL055C, strain LGE1, hits give low values
[25] = S. cerevisiae deletion strains, locus YPL241C, strain CIN2, hits give low values
[26] = S. cerevisiae deletion strains, locus YPR135W, strain CTF4, hits give low values
[27] = S. cerevisiae strains, strain wild type, hits give low values
[28] = S. cerevisiae deletion strains, locus YCL061C, strain MRC1, hits give low values
[29] = S. cerevisiae deletion strains, locus YGR229C, strain SMI1, hits give low values
[30] = S. cerevisiae deletion strains, locus YKL190W, strain CNB1, hits give low values
[31] = S. cerevisiae deletion strains, locus YOL006C, strain TOP1, hits give low values
[32] = S. cerevisiae deletion strains, locus YMR307W, strain GAS1, hits give low values

SMILES: CC(C)(C)c1nc(N)sc1Br
- normalized growth [1]: 1
- normalized growth [2]: 0.998
- normalized growth [3]: 1.04
- normalized growth [4]: 0.986
- normalized growth [5]: 0.993
- normalized growth [6]: 1.02
- normalized growth [7]: 1
- normalized growth [8]: 0.98
- normalized growth [9]: 1.01
- normalized growth [10]: 1
- normalized growth [11]: 1.01
- normalized growth [12]: 1.01
- normalized growth [13]: 0.932
- normalized growth [14]: 1
- normalized growth [15]: 0.985
- normalized growth [16]: 0.951
- normalized growth [17]: 0.965
- normalized growth [18]: 1.01
- normalized growth [19]: 0.993
- normalized growth [20]: 1.02
- normalized growth [21]: 0.981
- normalized growth [22]: 1.01
- normalized growth [23]: 1
- normalized growth [24]: 0.984
- normalized growth [25]: 0.995
- normalized growth [26]: 0.868
- normalized growth [27]: 1

SMILES: CN1c2ccccc2C(=O)NC1c1cc(Br)cs1 (centres undefined)
- normalized growth [1]: 1.02
- normalized growth [2]: 0.996
- normalized growth [28]: 1.02
- normalized growth [3]: 0.996
- normalized growth [4]: 1.01
- normalized growth [5]: 0.996
- normalized growth [6]: 0.997
- normalized growth [7]: 1
- normalized growth [29]: 0.998
- normalized growth [8]: 0.99
- normalized growth [9]: 1.01
- normalized growth [11]: 1.02
- normalized growth [12]: 0.993
- normalized growth [30]: 1.01
- normalized growth [13]: 1.07
- normalized growth [14]: 1.01
- normalized growth [15]: 1.06
- normalized growth [16]: 1.06
- normalized growth [17]: 1.01
- normalized growth [18]: 1.01
- normalized growth [19]: 1.01
- normalized growth [20]: 1
- normalized growth [21]: 1.04
- normalized growth [22]: 0.996
- normalized growth [23]: 1.03
- normalized growth [31]: 1.06
- normalized growth [24]: 1.01
- normalized growth [25]: 0.996
- normalized growth [26]: 0.969
- normalized growth [27]: 1.03

SMILES: N=C(N)SCCc1cccc(CCSC(=N)N)c1
- normalized growth [1]: 0.957
- normalized growth (S. cerevisiae deletion strains, locus YAL040C, strain CLN3, hits give low values): 1.05
- normalized growth (S. cerevisiae deletion strains, locus YCL061C, strain MRC1 (second series), hits give low values): 0.984
- normalized growth (S. cerevisiae deletion strains, locus YDR363W, strain ESC2, hits give low values): 0.997
- normalized growth (S. cerevisiae deletion strains, locus YER002W, strain NOP16, hits give low values): 1.02
- normalized growth [7]: 0.992
- normalized growth [32]: 1.01
- normalized growth [20]: 1.16
- normalized growth (S. cerevisiae deletion strains, locus YNL175C, strain NOP13, hits give low values): 1.02
- normalized growth (S. cerevisiae deletion strains, locus YNL197C, strain WHI3, hits give low values): 0.981
- normalized growth (S. cerevisiae deletion strains, locus YNL224C, strain SQS1, hits give low values): 1.05
- normalized growth [22]: 0.975
- normalized growth (S. cerevisiae deletion strains, locus YOR083W, strain WHI5 (second series), hits give low values): 0.963

SMILES: Cc1ccc(CSC(=N)N)cc1
- normalized growth [1]: 1.01
- normalized growth [2]: 0.994
- normalized growth [28]: 1.01
- normalized growth [3]: 0.994
- normalized growth [4]: 1
- normalized growth [5]: 0.998
- normalized growth [6]: 0.976
- normalized growth [7]: 1.02
- normalized growth [8]: 0.995
- normalized growth [9]: 0.988
- normalized growth [11]: 1
- normalized growth [12]: 0.973
- normalized growth [30]: 1.01
- normalized growth [13]: 1.01
- normalized growth [14]: 1.01
- normalized growth [15]: 1.01
- normalized growth [16]: 1
- normalized growth [17]: 0.977
- normalized growth [18]: 1
- normalized growth [19]: 1.01
- normalized growth [20]: 0.999
- normalized growth [21]: 1
- normalized growth [22]: 0.995
- normalized growth [23]: 0.0939 (active)
- normalized growth [31]: 1.03
- normalized growth [24]: 1.01
- normalized growth [25]: 0.149 (active)
- normalized growth [26]: 1.01
- normalized growth [27]: 1.01

SMILES: Cc1ccc(CS/C(N)=N\N)cc1
- normalized growth [1]: 0.993
- normalized growth [2]: 0.996
- normalized growth [28]: 0.98
- normalized growth [3]: 0.97
- normalized growth [5]: 0.95
- normalized growth [6]: 1
- normalized growth [7]: 1
- normalized growth [29]: 0.978
- normalized growth [8]: 0.836
- normalized growth [9]: 0.983
- normalized growth [10]: 0.995
- normalized growth [11]: 0.978
- normalized growth [12]: 1.02
- normalized growth [30]: 0.982
- normalized growth [13]: 0.846
- normalized growth [14]: 0.99
- normalized growth [15]: 0.952
- normalized growth [16]: 0.889
- normalized growth [17]: 1.01
- normalized growth [18]: 0.989
- normalized growth [19]: 0.976
- normalized growth [32]: 1.05
- normalized growth [20]: 0.979
- normalized growth [21]: 0.963
- normalized growth [22]: 0.999
- normalized growth [23]: 0.976
- normalized growth [31]: 0.854
- normalized growth [24]: 0.967
- normalized growth [25]: 0.969
- normalized growth [26]: 0.907

SMILES: CC1(C)CCC(C(C)(C)O)CC1
- normalized growth [1]: 0.988
- normalized growth [2]: 1.01
- normalized growth [28]: 0.999
- normalized growth [3]: 1
- normalized growth [5]: 0.985
- normalized growth [6]: 1.03
- normalized growth [7]: 1.02
- normalized growth [29]: 0.991
- normalized growth [8]: 1.02
- normalized growth [9]: 1.02
- normalized growth [10]: 0.838 (active)
- normalized growth [11]: 0.988
- normalized growth [12]: 1
- normalized growth [30]: 0.992
- normalized growth [13]: 0.978
- normalized growth [14]: 0.995
- normalized growth [15]: 1.04
- normalized growth [16]: 0.939
- normalized growth [17]: 1.04
- normalized growth [18]: 0.998
- normalized growth [19]: 1.01
- normalized growth (S. cerevisiae deletion strains, locus YNL128W, strain TEP1, hits give low values): 0.99
- normalized growth [20]: 1.01
- normalized growth [21]: 0.994
- normalized growth [22]: 0.994
- normalized growth [23]: 1.01
- normalized growth [31]: 0.984
- normalized growth [24]: 1.01
- normalized growth [25]: 1.04
- normalized growth [26]: 0.989
